Structures are written as SMILES. “And” between values parts separate entries of the source, which are not always exact repeats. Identical values can stand only once. Screen size: about 6,400 compounds; about 610 (9.5%) were called active. No stated cut-off is given here; in the data, active means activity change below about -70%; inconclusive means no clear call, values can overlap the other calls; inactive means above that. This excerpt belongs to a sample that is enriched for actives. Some structures have more than one record in an assay (separate samples or runs), and their calls can disagree.

This assay is described as follows: T. gondii ME49Luc in HeLa cells, luciferase assay, 72 h, no IFN-y (AID 1259421). The following applies: stronger effect = lower value, concentration not given here.
With `CC[C@H]1CN2CCC1C[C@@H]2[C@H](O)c1ccnc2ccc(OC)cc12` (some centres undefined), the activity change, negative = inhibition was 19.4% (inactive).

On to `CN1[C@@H]2CC[C@H]1CC(OC(=O)N1Cc3ccccc3NC1=O)C2` (some centres undefined), for which the activity change, negative = inhibition was 15% (inactive) and 8.45% (inactive). `CC(C)=CC1C(C(=O)OCc2coc(Cc3ccccc3)c2)C1(C)C` (centres undefined): the activity change, negative = inhibition was 19.4% (inactive).

On to `C=C[C@H]1CN2CC[C@H]1C[C@@H]2[C@@H](OC(=O)OCC)c1ccnc2ccc(OC)cc12`, for which the activity change, negative = inhibition was 7.12% (inactive) and 13% (inactive).

For the compound `CC(C)c1ccc2c(c1O)CC[C@H]1C3=C(CC[C@]21C)C(=O)OC3`, the activity change, negative = inhibition was 0.532% (inactive). In the case of `O=c1ccc2cc(O[C@@H]3O[C@H](CO)[C@@H](O)[C@H](O)[C@@H]3O)c(O)cc2o1`, the activity change, negative = inhibition was -0.686% (inactive). The result for `CC1CC(C)C(=O)C(C(O)CC2CC(=O)NC(=O)C2)C1` (centres undefined) reads -83.8% (active); that for `c1ccc(C2CNCc3ccccc32)cc1` (centres undefined), 5.48% (inactive). `C=CC[C@]1(O)CCC2C3CCC4=CC(=O)CCC4=C3C=C[C@@]21C` (some centres undefined): the activity change, negative = inhibition is 11.2% (inactive). Turning to `C=C1CC2C(CC[C@]3(C)C(=O)CCC23)[C@@]2(C)C=CC(=O)C=C12` (some centres undefined), the activity change, negative = inhibition is 11.4% (inactive). In the case of `C=CCN1CCC23c4c5ccc(O)c4OC2/C(=N\NC(=O)c2ccccc2)CCC3(O)C1C5` (centres undefined), the activity change, negative = inhibition is 25.6% (inactive). For the compound `CC(C)(c1ccc(OCC2CO2)cc1)c1ccc(OCC2CO2)cc1` (centres undefined), the activity change, negative = inhibition was 9.89% (inactive). Consider `CN1C(=O)CCS(=O)(=O)C1c1ccc(Cl)cc1` (centres undefined), for which the activity change, negative = inhibition was 18% (inactive) and -3.16% (inactive). Regarding `COc1ccc2c(c1)CN(C)CC2c1ccc(Cl)c(Cl)c1` (centres undefined), the activity change, negative = inhibition was 5.02% (inactive). Turning to `CC1(C)C(=O)C=C[C@@]2(C)C1C[C@@H](O)[C@]1(C)C2CC[C@@]2(C)[C@H](c3ccoc3)OC(=O)[C@H]3O[C@]321` (some centres undefined), the activity change, negative = inhibition is 13.2% (inactive). Regarding `CCN1C[C@]2(COC)CCC(OC)[C@@]34C5C[C@]6(O)[C@H](OC(=O)c7ccc(OC)cc7)C5[C@@](OC(C)=O)(C[C@H]6OC)[C@@H]([C@H](OC)C23)[C@@H]14` (some centres undefined), the activity change, negative = inhibition was -1.07% (inactive). Take `O=c1[nH]c2ccc(Cl)cc2c(N[C@@H]2CN3CCC2CC3)c1-c1nc2ccccc2[nH]1`: the activity change, negative = inhibition was -83.1% (active). On to `COc1ccc(OC)c(C(O)C(C)NC(C)(C)C)c1` (centres undefined), for which the activity change, negative = inhibition is 12% (inactive). Regarding `CC(C)CCCC1(C)C=Cc2c(O)c3c(c(CCC(C)C)c2O1)OC12C(CC4CC1C(C)(C)OC2(CCC(C)C(=O)O)C4O)C3=O` (centres undefined), the activity change, negative = inhibition is -3.34% (inactive). For `CC1(C)C(=O)C=C[C@@]2(C)C1C(=O)C(=O)[C@]1(C)C2CC[C@@]2(C)[C@H](c3ccoc3)C[C@H]3O[C@]321` (some centres undefined), the activity change, negative = inhibition was -86.1% (active). Consider `CC(C)C1(NC(=O)C2CC3c4cccc5[nH]cc(c45)CC3N(C)C2)OC2(O)C3CCCN3C(=O)C(Cc3ccccc3)N2C1=O` (centres undefined), for which the activity change, negative = inhibition is -21.5% (inactive). `O=C1CCC[C@@H]2[C@@H]3CCCN4CCC[C@H](CN12)[C@@H]34`: the activity change, negative = inhibition was 15.2% (inactive). The result for `CC(C)=CCCC1(C)C=Cc2c(O)c3c(c(CC=C(C)C)c2O1)OC12C(=CC4CC1C(C)(C)OC2(CC=C(C)C(=O)O)C4=O)C3=O` (centres undefined) reads -77.9% (active); that for `CN1CCc2cc3c(cc2C1O)OCO3` (centres undefined), 7.57% (inactive). Take `Cc1ccc2c(c1)Cc1c(C(=O)NN3CCCCC3)nn(-c3ccc(Cl)cc3Cl)c1-2`: the activity change, negative = inhibition was -71% (active) and -58.8% (inactive). As for `OC1(c2ccc(Cl)cc2)c2ccccc2C2=NCCN21` (centres undefined), the activity change, negative = inhibition was 22.1% (inactive). `CC1(C)C(=O)[C@@H]2O[C@@H]2[C@@]2(C)C1C[C@@H](O)[C@]1(C)C2CC[C@@]2(C)[C@H](c3ccoc3)OC(=O)C3OC321` (some centres undefined): the activity change, negative = inhibition is 20.5% (inactive). In the case of `O=C1CC2OCC=C3CN4CC[C@]56c7ccccc7N1C5[C@H]2[C@H]3CC46` (some centres undefined), the activity change, negative = inhibition is 15.9% (inactive) and 2.19% (inactive).

Consider `Clc1ccc(C2=CCCC3CCC2N3)cn1` (centres undefined), for which the activity change, negative = inhibition was 12.4% (inactive) and -82.3% (active). Next, `Cc1ncc(CNC(=O)N(CCCl)[NH2+][O-])c(N)n1`: 18.6% (inactive); `COc1ccc2c(c1OC)C(=O)O[C@@H]2[C@H]1c2cc3c(cc2CCN1C)OCO3`: 2.97% (inactive). On to `CCN1C[C@]2(OC(=O)c3ccccc3NC(C)=O)CC[C@@H](OC)[C@]34C1[C@@H](C[C@H]23)[C@@]1(O)C[C@H](OC)[C@H]2C[C@H]4[C@]1(O)[C@H]2OC`, for which the activity change, negative = inhibition was 10.9% (inactive). Take `CC1(C)C2CC(=O)[C@]3(C)C(CC[C@@]4(C)[C@H](c5ccoc5)OC(=O)C5OC543)[C@@]2(C)[C@@H](O)C[C@H]1O` (some centres undefined): the activity change, negative = inhibition was 1.93% (inactive). Next, `O=C1CN=C(c2cccc(Br)c2)c2oc3ccccc3c2N1`: 22.5% (inactive); `COc1cc2cc(c1Cl)N(C)C(=O)C[C@H](OC(=O)C(C)C)[C@]1(C)O[C@H]1[C@H](C)[C@@H]1C[C@@](O)(NC(=O)O1)[C@H](OC)/C=C/C=C(/C)C2`: -83.8% (active); `CN1Cc2ccccc2[C@@H]2c3cccc4[nH]cc(c34)C[C@H]21`: -78.9% (active). Regarding `COc1ccc(/C=C/C(=O)CC(=O)/C=C/c2ccc(OC)c(OC)c2)cc1OC`, the activity change, negative = inhibition was 2.29% (inactive).

`Oc1ccc2c3c1OC1c4oc5ccccc5c4CC4(O)C(C2)N(CC2CC2)CCC314` (centres undefined): the activity change, negative = inhibition is -19.3% (inactive).

With `Clc1ccc(C23CNCC2C3)cc1Cl` (centres undefined), the activity change, negative = inhibition was 6.45% (inactive).

For `O=c1cccc2n1C[C@H]1CNCC2C1`, the activity change, negative = inhibition was 4.99% (inactive). As to `C[C@@H]1O[C@@H](O[C@@H]2C[C@@H](O)[C@]3(CO)[C@H]4[C@H](O)C[C@]5(C)[C@@H](C6=CC(=O)OC6)CC[C@]5(O)[C@@H]4CC[C@]3(O)C2)[C@H](O)[C@H](O)[C@H]1O`, the activity change, negative = inhibition was -77.1% (active). For the compound `CCC(C)C(=O)O[C@H]1[C@H](O)C2C(CN3CC(C)CCC3[C@@]2(C)O)C2C[C@]34O[C@]5(O)C(OC(=O)C(C)(O)CC)CC[C@@]3(C)C5C(OC(C)=O)[C@@H](OC(C)=O)C4[C@@]21O` (some centres undefined), the activity change, negative = inhibition was 1.67% (inactive).

As for `CCN(CC)CCOC(=O)C(C)(c1ccccc1)c1ccccc1`, the activity change, negative = inhibition was 15.3% (inactive). For `C[C@H]1CN(Cc2ccc(CC(=O)N3CCC(Nc4cccc(F)c4)CC3)cc2)CCN1`, the activity change, negative = inhibition is 4.86% (inactive). As for `Oc1ccc2c3c1O[C@H]1c4[nH]c5ccccc5c4C[C@@]4(O)C(C2)N(CC2CC2)CC[C@]314`, the activity change, negative = inhibition was 10.7% (inactive).

On to `O=C1NCN(c2ccccc2)C12CCN(CC1COc3ccccc3O1)CC2` (centres undefined), for which the activity change, negative = inhibition was -3.91% (inactive) and 4.3% (inactive). Take `O=C1Nc2ccccc2C2(CCN(CCc3ccc(C(F)(F)F)cc3)CC2)O1`: the activity change, negative = inhibition is 16.5% (inactive) and 18.9% (inactive). With `C#C[C@]1(O)CC[C@H]2[C@@H]3CCC4=CC(=O)CCC4=C3C=C[C@@]21CC`, the activity change, negative = inhibition was -82.3% (active). The result for `COc1ccc2c(c1O)-c1cc(O)cc3c1[C@@H](C2)N(C)CC3` reads -5.61% (inactive). With `N#CC(C#N)=Cc1ccc(O)c(O)c1`, the activity change, negative = inhibition is 10.7% (inactive) and 7.11% (inactive).

Turning to `COC(=O)[C@@H]1C[C@H](OC(C)=O)C(=O)[C@H]2[C@@]1(C)CC[C@H]1C(=O)O[C@H](c3ccoc3)C[C@]21C`, the activity change, negative = inhibition is 11.7% (inactive) and 9.72% (inactive). `CC(C)(O)C(=O)Nc1ccc([N+](=O)[O-])c(C(F)(F)F)c1`: the activity change, negative = inhibition is 5.88% (inactive). With `OC12C3C4CC5C6C4C1C6C(C53)N2CCc1cccc(F)c1` (centres undefined), the activity change, negative = inhibition is 18.7% (inactive) and 6.8% (inactive). Take `FC(F)(F)c1cccc(N2CCNCC2)c1`: the activity change, negative = inhibition was -1.94% (inactive). `C/C1=C/C[C@@H](/C(C)=C/c2csc(C)n2)OC(=O)C[C@H](O)C(C)(C)C(=O)[C@H](C)[C@@H](O)[C@@H](C)CCC1`: the activity change, negative = inhibition was -85.9% (active). In the case of `CN1C2CCC1CC(OC(c1ccccc1)c1ccc(Cl)cc1)C2` (centres undefined), the activity change, negative = inhibition was -51.9% (inactive) and 41.6% (inactive). As to `CNC(=O)Oc1ccccc1OC(C)C`, the activity change, negative = inhibition is 12.8% (inactive).

With `COC(=O)C=CC(=O)NC1CCC2(O)C3Cc4ccc(O)c5c4C2(CCN3CC2CC2)C1O5` (centres undefined), the activity change, negative = inhibition is 12.8% (inactive). The result for `NCCc1ccccn1` reads 26.7% (inactive) and 12% (inactive); that for `CC12CCC3C(CCC4C(=O)C(=O)CCC43C)C1CCC2=O` (centres undefined), 21.2% (inactive); that for `COc1ccc(C(=O)O)cc1OC`, 8.1% (inactive). On to `CC(C)(C)c1cc(C=C(C#N)C#N)cc(Br)c1O`, for which the activity change, negative = inhibition is -39.2% (inactive).

With `CCC1/C=C/C=C/C[C@H](C)[C@@H](O)[C@](C)(O)C(=O)[C@@H](C)[C@H](O)[C@@H](C)C(=O)[C@H](C)[C@@H](O)[C@H](C)/C=C/C(=O)OC2[C@@H](C)C(CC1)OC1(CC[C@@H](C)C(C[C@H](C)O)O1)[C@@H]2C` (some centres undefined), the activity change, negative = inhibition is -89.1% (active).

Consider `Nc1ccc([As](=O)(O)O)cc1`, for which the activity change, negative = inhibition was 2.94% (inactive).

`CN1C2CCC1CC(OC(c1ccc(F)cc1)c1ccc(F)cc1)C2` (centres undefined): the activity change, negative = inhibition is 22.3% (inactive) and 38.4% (inactive). With `FC(F)OC(F)(F)C(F)Cl` (centres undefined), the activity change, negative = inhibition was 2.39% (inactive).

On to `O=C(CS(=O)C(c1ccccc1)c1ccccc1)NO` (centres undefined), for which the activity change, negative = inhibition is 2.69% (inactive). With `C[N+]1(C)CCc2cc3c(cc2C1[C@@H]1OC(=O)c2c1ccc1c2OCO1)OCO3` (some centres undefined), the activity change, negative = inhibition is -1.51% (inactive) and 8.52% (inactive). As to `Cc1[nH]c2ccc(Cl)cc2c1C1=CCNCC1`, the activity change, negative = inhibition is 8.93% (inactive) and 11.2% (inactive).
